Bioassay records from PubChem BioAssay.
Tau ThT inhib: blocks human tau fibril formation measured by thioflavin T; hit rate 2.1% among 270,000; P10636; AID 1460; Potency, µM (highest dose often 57.4 µM), inactives show at the top dose activity, negative = inhibition, hits mostly inhibitors; recombinant tau K18 P301L, heparin-induced fibrillization, ThT fluorescence; note: potency is the fitted concentration of half-maximal effect; nearly all actives have a fitted effect of over 55% in size
Target sequence (P10636 561-689 P618L limits assumed): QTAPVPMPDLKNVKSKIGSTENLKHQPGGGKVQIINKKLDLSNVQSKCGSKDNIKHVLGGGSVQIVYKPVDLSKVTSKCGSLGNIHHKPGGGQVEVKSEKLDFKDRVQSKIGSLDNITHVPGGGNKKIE
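Tau K18 P301L fragment (15 uM unlabeled plus 0.24 uM Alexa 594-labeled) in 100 mM sodium acetate pH 7 with compound, fibrillization induced by 20 uM heparin for 6 hr at 37 C. Thioflavin T (30 uM) added, fluorescence read after 1 hr (ex 450, em 510 nm).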
Coupling enz: counter-screen for Giardia aldolase inhibitors: coupling enzyme system; activity change, negative = inhibition, % at 58.2 µM, hits read low; hit rate 0.67% among 290,000; coupling enzyme system counterscreen, AmpLite Red fluorescence; in the data active = activity change below about -30%
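Compounds tested against the coupling enzymes alone at 57.5 uM final; readout was AmpLite Red fluorescence (525/598 nm) after 20 min at RT.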
Tau fluor counter: counter-screen for tau fibril formation inhibitors. tau K18 P301L Alexa594 fluorescence, heparin fibrillization. Potency, µM (series often up to 57.7 µM), for inactives: top-dose activity change, negative = decrease. hit rate 0.93% among 280,000. AID 1463; note: potency is the fitted concentration of half-maximal effect; nearly all actives have a fitted effect of over 55% in size
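Human tau K18 P301L (15 uM unlabeled, 0.24 uM Alexa 594-labeled) in 100 mM sodium acetate pH 7 with 20 uM heparin, 6 hr at 37 C. ThT 30 uM added, 1 hr ambient; Alexa 594 FP and total fluorescence read at 555/632 nm.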
Sfp PPTase inh: inhibitors of Bacillus subtilis Sfp phosphopantetheinyl transferase; Q9F4F7; Biochemical Sfp PPTase activity, qHTS; Potency, µM, inactives show largest response in the series, negative = inhibition, usual class: inhibitors; hit rate 3.5% among 310,000;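 note: the enzyme is Sfp with the accession as filed and its product quenches rhodamine fluorescence; potency is the fitted concentration of half-maximal effect; 0% = enzyme reaction without inhibitor and -100% = no enzyme wells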
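Fluorescence-quenching assay with 15 nM Sfp, 5 uM rhodamine-CoA and 12.5 uM BHQ-2-labelled ybbR peptide in pH 7.6 Hepes/MgCl2 buffer. Enzyme was pre-incubated with compound for 15 min at room temperature. Rate was taken from the 30-min fluorescence change (525/598 nm).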
Tau fibril FP: tau fibrillization inhibition (FP). P10636. K18 P301L tau heparin fibrillization, Alexa594 FP, 6 h. Potency, µM (titrated, usually from 57.7 µM), for inactives: at the top dose activity, negative = inhibition, actives largely listed as inhibitors. hit rate 0.39% among 280,000. AID 1468; note: potency is the fitted concentration of half-maximal effect; nearly all actives have a fitted effect of over 55% in size
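FP of Alexa 594-tau after heparin (20 uM) induction. Substrate: human K18 P301L, 15 uM unlabeled, 0.24 uM labeled. Buffer 100 mM sodium acetate pH 7. 6 hr, 37 C.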
Numbers without * were called inactive; ? = inconclusive; / = not tested or not shown; [ ] = another dose, or the depositor's remark. Sampled rows, rich in hits. Any-hit rate of the full collection: about 5.2%. Unless noted, calls come from the whole dose curve; as a rule, active = well fitted curve in the direction sought with a large enough effect; inconclusive = small, poorly fitted or top-dose-only effect, or another doubt; inactive = no such curve, though single readings can be large; an effect the other way counts as inactive or inconclusive. Unless noted, % is set by controls: 0 for no effect and ±100 for the full control effect.

SMILES | Tau ThT inhib | Coupling enz | Tau fluor counter | Sfp PPTase inh | Tau fibril FP
O=C1CCCc2c1sc1nc3n(c(=O)c21)CCCCC3 | -7% | 4 | -5% | -11% | 5%
COc1ccc(N2CCN(c3ccc(-c4nc(-c5ccccc5C)no4)cc3[N+](=O)[O-])CC2)cc1 | 15% | / | 3% | / | -6%
CCOC(=O)c1cccc(Nc2ccc3cc(S(=O)(=O)N4CCCCC4)ccc3n2)c1 | ? | / | 11µM*[quencher] | / | ?
CCCCN(CC)C(=O)CSc1nc2c(sc3ccccc32)c(=O)n1CCc1ccccc1 | -3% | / | -8% | / | -9%
CCOc1ccc(OCc2ccc(C(=O)N/N=C(\C)c3ccccn3)cc2)cc1 | ? | 1 | -2% | 16% | 8%
CCOC(=O)/C(C#N)=C1/CCCCCN1C | -4% | 5 | 2% | -1% | 2%
COc1ccccc1N1CC(C(=O)Nc2nnc(SCC(=O)N3CCOCC3)s2)CC1=O (centres undefined) | / | / | / | 9% | /
CC(C)CO/N=C1/C[C@@H](O)[C@@H](O)[C@@H]2[C@@H]3C(=O)N(c4cccc(Oc5ccccc5)c4)C(=O)[C@H]3CC[C@H]12 | -7%[11.5 µM] | 0 | -7%[11.6 µM] | 25% | 0%[11.6 µM]
O=C1NC(c2cc(Cl)cc([N+](=O)[O-])c2O)Nc2ccccc21 (centres undefined) | 7.1µM* | -1 | -29% | 12% | 6%
COc1ccc(-c2nn(-c3ccccc3)cc2C(=O)Nc2ccc(C(=O)O)cc2)cc1OC | / | 2 | / | -1% | /
Cc1cccc(C(=O)N/C(=C/c2ccco2)C(=O)N2CCCCCC2)c1 | / | / | / | 50µM* | /
COc1ccc(N=Nc2n(C)c3ccccc3[n+]2C)cc1 | 3.2µM* | -27 | ? | 50µM* | ?
CCOc1ccccc1NC(=O)C1CCN(S(=O)(=O)c2c(C)noc2/C=C/c2ccc(C)cc2)CC1 | 11% | / | -9% | / | -10%
Cc1nn(-c2ccccc2)c2c1cc1c(=O)n(C)c(=O)nc-1n2-c1cccc(Cl)c1 | -13% | / | -1% | / | 1%
O=c1c2ccccc2nc(/C=C/c2c[nH]c3ccccc23)n1CCO | ? | -2 | 20µM*[quencher] | -1% | ?
CCC(Cn1nnc2ccccc2c1=O)NC(=O)Nc1cc(C)cc(C)c1 (centres undefined) | 0% | / | -5% | / | -8%
C/C(=N\NC(=O)c1ccc(O)cc1)c1ccc2c(c1)Nc1ccccc1S2 | 4.5µM* | -1 | 11µM*[quencher] | -2% | -8%
CCn1nc([N+](=O)[O-])c(C(C#N)c2nc3ccccc3n2C)c(Cl)c1=O (centres undefined) | 11µM* | -2 | ? | -1% | -1%
O=C(Nc1ccc([N+](=O)[O-])cc1)C1COc2ccccc2O1 (centres undefined) | / | 4 | / | 1% | /
O=C(O)c1ccccc1Nc1ccc([N+](=O)[O-])cc1C(=O)O | / | 0 | -2% | 16% | 4%
CC(/C=C1\SC(=S)N(NS(=O)(=O)c2ccc(C)cc2)C1=O)=C\c1ccccc1 | 11µM* | -1 | -15% | -5% | ?
CC(=O)Nc1csc2ccccc12 | -4% | 2 | 1% | 15% | -1%
O=C(NC1CCCCCC1)C1CCN(C(=O)N2CCOc3ccccc32)CC1 | 11% | / | 7.1µM*[quencher] | / | ?
CCCCCOC(=O)c1ccc(Nc2nc(C(=O)OCC)nc3ccccc23)cc1 | -8% | / | -26% | / | -11%
CCN(CC)S(=O)(=O)c1cccc(C(=O)Nc2sc3c(c2C#N)CCC(C)C3)c1 (centres undefined) | -10% | / | -28% | / | -7%
SMILES | Tau ThT inhib | Coupling enz | Tau fluor counter | Sfp PPTase inh | Tau fibril FP
Cc1ccc(N=Nc2c(N)[nH]n3c(=O)c4c(nc23)CCCC4)cc1 | 1.4µM* | -4 | -13% | 32% | 2%
CC1(C)Cc2c(C#N)c(NCCc3ccccc3)nc(-c3ccco3)c2CO1 | ? | -2 | 2% | 50µM* | -4%
CCN(CC)CCOC(=O)c1ccc(N/C=C(/C#N)c2nc(-c3cc4ccccc4oc3=O)cs2)cc1 | / | 2 | / | -29% | /
Cc1ccc(-n2c(N)c(C(=O)NCc3cccnc3)sc2=S)cc1 | -5% | -6 | -2% | 35µM* | -10%
C=CCn1c(O)c(C2=c3ccccc3=NC2=O)sc1=Nc1ccc(O)cc1 | 13µM* | 2 | 13µM*[quencher] | -13% | ?
COc1ccccc1NC(=O)CN(Cc1ccco1)C(=O)c1cncc(Br)c1 | -15% | -31* | -11% | -8% | -3%
COc1ccc(-n2c(SCc3ccccc3F)nc3c([nH]c4ccccc43)c2=O)cc1OC | -3% | / | -11% | / | -1%
CC(/C=C1\SC(=S)N(C(C(=O)O)C(C)C)C1=O)=C\c1ccccc1 (centres undefined) | 22µM* | 19 | -8% | ? | -7%
O=c1ccn(-c2cccc(C(F)(F)F)c2)nc1-c1ccn(-c2ccccc2)n1 | -12% | -38* | -16% | -1% | -5%
